The panel holds about 83,000 compounds, 20% with a hit somewhere; the sample as a whole holds those more often.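 Cell lines were cultured in 96-well plates, exposed to a single compound concentration, and assessed for percent growth 48 hours later.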 Activity calls are given as the source filed them.

This experiment deals with A549/ATCC NSCLC. The experiment in a line: NCI-60 one-dose screen, 48 h (100 = growth as untreated, 0 = no growth, -100 = all killed). The settings on record: 10 µM unless noted. The method, then: Growth inhibition of the A549/ATCC human Non-Small Cell Lung tumor cell line is measured as a screen for anti-cancer activity. Cells are grown in 96 well plates and exposed to the test compound for 48 hours. Compounds are tested at a single concentration, which is 10^-5 M for most compounds. The reported endpoint is percent growth (GI% or GIPRCNT), where numbers from 0 - 100% represent growth inhibition, and numbers from -100% - 0 represent cell death. For example, a value of 40 represents 60% growth inhibition. A value of 0 means no net growth occurred over the course of the experiment. A value of -40 indicates 40% of cells at the beginning of the experiment died by the end of the experiment. A value of -100 means all cells are dead at the end of the experiment.
NCI-60 Human Tumor Cell Lines Screen was performed using the standard one-dose NCI protocol, which is described in more detail at https://dtp.cancer.gov/discovery_development/nci-60/default.htm.
Compounds with GIPRCNT values below 10 were considered active. Activity score was based on GIPRCNT using the following formula: […]
Score is 0 for GIPRCNT values of 100 or above, 50 for GIPRCNT values of 0, and 100 for GIPRCNT values of -100.
For `O=C(Nc1ccc2[nH]ncc2c1)c1csc(Nc2ccccc2)n1`, the growth was 40.7% (inactive).

As to `COc1ccc(CNc2ccc3nc(CCC4CCCCC4)[nH]c3c2)cc1`, the growth was 80.2% (inactive).

`CS(=O)(=O)Nc1cc(-c2ccc3ncnc(Nc4cccc(Cl)c4)c3c2)cnc1Cl`: the growth is -13.4% (active).

On to `COC(=O)c1nc(-c2ccccc2)oc1S(=O)(=O)N1CCN(c2ccc(OC)cc2)CC1`, for which the growth is 95.9% (inactive).

`O=C(/C=C/c1cccc([N+](=O)[O-])c1)c1ccc(Nc2nc(Nc3ccc(F)cc3)nc(Nc3ccc(Cl)cc3)n2)cc1`: the growth was 83% (inactive).

`COc1ccc(-c2cc(-c3ccc(N(C)C)cc3)nc(NC(=O)c3cccnc3)n2)cc1`: the growth was 105% (inactive).

Turning to `C#Cc1c(I)n(C2OC(CO[Si](C)(C)C(C)(C)C)C3OC(C)(C)OC32)c(=O)[nH]c1=O` (stereo not given), the growth is 92.6% (inactive).

Take `CC(C)(C)n1cc(-c2ccnc(NCCNS(=O)(=O)c3cccc4ccccc34)c2)c(-c2cccc(O)c2)n1`: the growth is 62.7% (inactive).

Take `CSc1nc(CC(C)C)c(C#N)c(=O)n1C`: the growth is 80.7% (inactive).

Consider `Cn1ncc(CC(=O)O)c1-n1nnc2cc(Cl)ccc2c1=O`, for which the growth is 97.3% (inactive).

`CC1=C(C(=O)c2ccccc2)C(c2ccc3c(c2)OCO3)NC(=S)N1` (stereo not given): the growth is 40.3% (inactive).

As to `Clc1nc(N2CCC[N+]3(CC2)CC[N+]2(CCCNCC2)CC3)nc(N2CCC[N+]3(CC2)CC[N+]2(CCCNCC2)CC3)n1` (stereo not given), the growth is 86.1% (inactive).

Consider `COc1cc(/C=C2\C(=O)N(CCOc3cc(O)c4c(=O)cc(-c5ccccc5)oc4c3)c3ccccc32)cc(OC)c1O`, for which the growth is 85% (inactive).

On to `C#CCOc1cccc(Nc2c(Cl)c(CCl)nc3ccc(Oc4ccccc4)cc23)c1`, for which the growth is 90.7% (inactive).

Consider `O=C(CN1C(=O)NC2NC(=O)NC21)N/N=C/c1cccc([N+](=O)[O-])c1` (stereo not given), for which the growth is 112% (inactive).

Consider `CC(=O)[C@H]1CC[C@]2(C)[C@@H]1CC[C@@H]1[C@@]3(C)C/C(=C/c4cccnc4)C(=O)C(C)(C)[C@@H]3CC[C@]12C`, for which the growth is 65.9% (inactive).

On to `Cc1ccc(C(F)(F)F)cc1N1CCN(C(=O)[C@H]2C[C@H]2c2ccc(C(F)(F)F)nc2)CC1`, for which the growth was 81.5% (inactive).

For the compound `CSc1nc(N)c2c(n1)NC(c1ccccc1)C1CCc3ccccc3C1=N2` (stereo not given), the growth was 72.2% (inactive).

For `CCN1CCN(CCOc2ccc(CNc3ccc4nc(CCC5CCCCC5)[nH]c4c3)cc2)CC1`, the growth is 48.3% (inactive).

For `Cc1ccccc1NC(=O)Cn1cc(CN2CCN(c3ccnc4cc(Cl)ccc34)CC2)nn1`, the growth was 106% (inactive).

On to `C=C(CNCCc1ccc(O)cc1)[C@@H]1CC[C@]2(CO)CC[C@]3(C)[C@H](CC[C@@H]4[C@@]5(C)CCC(N)C(C)(C)[C@@H]5CC[C@]43C)[C@@H]12` (stereo not given in full), for which the growth is -66.6% (active).

Turning to `COc1cc(C(=O)n2nc(NCCCc3ccccc3)c3cc(N)ccc32)cc(OC)c1OC`, the growth is 93.3% (inactive).

Regarding `Cc1cc(C)n(C(=O)CSc2nc3sc4c(c3c(=O)n2-c2ccccc2)CCCCC4)n1`, the growth is 97.6% (inactive).

Consider `COC(=O)c1c(C(=O)OC)c2ccc3c4ncccc4ccc3n2c1C(=O)c1ccc(C)cc1`, for which the growth was 83.2% (inactive).

As to `Cn1cc(-c2ccc3occ(-c4cccc(-c5ccncc5)c4)c3n2)cn1`, the growth is 17.7% (inactive).

For `CN1C(=O)N(C)C2C1NN=c1s/c(=C\c3ccc(F)cc3)c(=O)n12` (stereo not given), the growth is 24.8% (inactive).

`CC(C)C(=O)Nc1ncc(C(=O)NCCN(Cc2ccccc2)C(=O)c2ccc(S(=O)(=O)Nc3ccccc3)cc2)s1`: the growth was 103% (inactive).

Regarding `COc1cc2c(c(OC)c1OC)CCC(c1cccc(NC(=O)c3cccc(Cl)c3)c1)O2` (stereo not given), the growth is 85% (inactive).

Regarding `O=C(OCC(O)C(=O)NC12CC3CC(CC(C3)C1)C2)c1cccc(Br)c1` (stereo not given), the growth is 91.9% (inactive).

For `O=C(NCCN1CCOCC1)c1cncnc1Nc1ccc2c(ccn2Cc2ccccn2)c1`, the growth was 101% (inactive).

As to `O=C(Nc1cccc(Cn2c(=O)[nH]c3ccc(Oc4ncccn4)cc3c2=O)c1)c1cccc(Cl)c1`, the growth was 55.5% (inactive).

For `COc1ccc2c(O)cc3c(c2c1)[C@H](CCl)CN3C(=O)c1cc2cc(NC(=O)CCN3CCOCC3)ccc2[se]1`, the growth was -29.5% (active).

For `Cn1ccnc1C(=O)/C=C/c1ccc(C(=O)Nc2c(F)c(F)c(F)c(F)c2F)cc1`, the growth is 6.57% (active).

`N#CC1=C(N)Oc2c(ccc3cccnc23)C1c1ccccc1` (stereo not given): the growth was 32% (inactive).

Regarding `Cc1ccc(C2(C)NC(=O)N(CC(=O)Nc3cccc(C)c3)C2=O)cc1` (stereo not given), the growth was 101% (inactive).

In the case of `CCOC(=O)C1=C(C)N(C)C(=O)N(C)C1c1ccccc1` (stereo not given), the growth is 104% (inactive).

In the case of `CN(C)c1ccc(/C=C/C2=[N+](C)c3ccccc3C2(C)C)cc1`, the growth was 15.3% (inactive).

Regarding `Fc1ccc(/C=C/c2cc(/C=C/c3ccc(F)cc3)n(-c3cc(F)cc(F)c3)n2)cc1`, the growth is 90.8% (inactive).

For the compound `CCCCC#Cc1c(I)n(C2OC(CO[Si](C)(C)C(C)(C)C)C3OC(C)(C)OC32)c(=O)[nH]c1=O` (stereo not given), the growth is 94% (inactive).

For the compound `O=C(O)/C=C\C(=O)Nc1ccc2c(c1)Cc1cc(F)ccc1-2`, the growth is 106% (inactive).
